This note sets out measurements from PubChem BioAssay (NCI).

Assay in all cases: NCI-60 one-dose screen, 48 h (100 = growth as untreated, 0 = no growth, -100 = all killed)
The test system of test [1] is DU-145 prostate. Conditions: 10 µM unless noted.
Test [2] deals with K-562 leukemia. Conditions: 10 µM unless noted.
The subject of test [3] is MALME-3M melanoma. Conditions: 10 µM unless noted.
Test [4] has as its system MDA-MB-231 breast. As to conditions: 10 µM unless noted.
The test system of test [5] is RXF 393 renal. Conditions: 10 µM unless noted.
In test [6] the test system is SF-268 CNS. As to conditions: 10 µM unless noted.
Test [7] concerns SF-295 CNS. As to conditions: 10 µM unless noted.
For test [8], the system named is SF-539 CNS. Conditions: 10 µM unless noted.
Test [9] relates to UACC-257 melanoma. Conditions: 10 µM.
The test system of test [10] is M14 melanoma. As to conditions: 10 µM unless noted.

About 83,000 compounds went through this panel and 20% of them were active in at least one assay; those are over-represented in the sample as a whole.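 Step 1: grow cells in 96-well plates. Step 2: add test compound at a single concentration. Step 3: incubate 48 h. Step 4: record percent growth.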 A number with no mark means an inactive call. The source made the active and inactive calls. Rule for the calls: active = growth percent below 10; inactive = the rest.

`COc1cc(Cn2c(SCC(=O)Nc3ccc(Cl)cc3)nc3ccccc3c2=O)cc(OC)c1OC`: the growth in [1] is 66.5%; in [2], 45.7%; in test [3], 9.48% (active); in test [4], 49.3%; in [5], 19.1%; in test [6], 46.5%. Further, the growth in [7] was 62.2%; in [8] it was -14% (active); in [9], 73.8%; in test [10], 74.9%.
In the case of `COc1cc(OC)c(C(=O)/C=C/c2ccc(C(F)(F)F)cc2)c(OC)c1`, the growth in test [1] is 11.9%; in test [2], 32.3%; in test [3], 75.3%; in [4], 59.7%; in test [5] it was 41.1%; in test [6], 55.9%. The growth was 69.9% in test [7], 68.7% in test [8], 62.5% in [9] and 59% in [10].
For `N#CC1=C(N)OC2=C(C(=O)CCC2)C1c1ccco1` (stereo not given), the growth is 108% in [1]; 98.6% in test [2]; 113% in test [3]; 113% in test [4]; 114% in test [5]; 114% in [6]. Also, the growth is 108% in [7], 97.5% in test [8], 102% in [9] and 104% in test [10].
In the case of `O=C(O)c1ccc(-n2c(=O)c3ccccc3c3ccccc3c2=O)cc1`, the growth in test [1] is 113%; in test [2] it was 103%; in [3], 109%; in test [4], 106%; in [5], 108%; in [6], 99.5%. The growth in test [7] was 92.7%; in test [8] it was 97.1%; in [9] it was 102%; in test [10] it was 117%.
Regarding `C=CCn1c(C)nc2ccc(Nc3nc(Nc4ccc(F)cc4)nc4ccccc34)cc21`, the growth in [1] was 74.1%; in test [2], 21%; in test [3], 74.5%; in [4], 73.8%; in [5] it was 66.6%; in test [6], 66%. The growth in test [7] was 31.4%; in [8], 73%; in test [9] it was 92.6%; in test [10], 45.2%.
As to `NC(=O)NC(=O)/C=C/C(=O)OCCCl`, the growth in test [1] was 112%; in test [2], 94.4%; in [3], 95.9%; in test [4] it was 115%; in test [5], 105%; in test [6], 110%. In addition, the growth was 89.1% in test [7], 105% in [8], 77.4% in test [9] and 113% in test [10].
With `COc1ccc(C2=CC(c3ccc(Oc4ccnc5cc(Cl)ccc45)c(OC)c3)c3c(nc(OC)[nH]c3=O)N2)cc1` (stereo not given), the growth in test [1] is 75.6%; in test [2], 28%; in test [3], 78.5%; in test [4] it was 75.2%; in test [5], 78%; in test [6], 61.6%. Further, the growth in test [7] is 96.5%; in [8], 105%; in [9], 87.5%; in test [10], 82.8%.
Consider `CC(C)(C)c1ccc(S(=O)(=O)Oc2ccc3c4c(c(=O)oc3c2)CCCCC4)cc1`, for which the growth in test [1] is 77.4%; in test [2], 38.5%; in test [3], 44%; in test [4], 80.2%; in test [5], 48.1%; in test [6], 61.1%. For the same molecule, the growth was 2.71% (active) in [7], 42.7% in [8], 48.9% in test [9] and 39.4% in test [10].
Regarding `Nc1c(C(=O)Nc2ccccc2)sc2nc3c(cc12)CCC3`, the growth is 96.8% in test [1]; 35.4% in test [2]; 77.9% in test [3]; 80.7% in test [4]; 95.4% in [5]; 94% in [6]. Further, the growth in [7] was 106%; in test [8] it was 80.2%; in test [9] it was 90.5%; in [10] it was 69.7%.
On to `O=C(c1ccncc1)N1N=C(c2ccc(Cl)cc2)CC1c1c[nH]c2ccccc12` (stereo not given), for which the growth is 102% in test [1]; 88.3% in test [2]; 96.7% in test [3]; 71.3% in test [4]; 112% in test [5]; 94.2% in [6]. Moreover, the growth in test [7] was 97%; in test [8], 97%; in [9], 95.9%; in test [10], 95.3%.
With `COc1cc(-c2cc(/C=C3\CCCCC3=O)[nH]n2)cc(OC)c1OC`, the growth is 95.4% in [1]; 79.4% in test [2]; 101% in [3]; 94.6% in test [4]; 96.1% in [5]; 96.8% in test [6]. Also, the growth in test [7] was 96.4%; in test [8] it was 103%; in test [9], 95%; in test [10], 101%.
Turning to `COc1cccc(C2CC(=O)Nc3c2c(C)nn3-c2nc3ccccc3[nH]2)c1OC` (stereo not given), the growth was 76.5% in test [1]; 40.9% in test [2]; 52.3% in [3]; 82.1% in test [4]; 64.2% in test [5]; 76.4% in [6]. For the same molecule, the growth in [7] is 7.64% (active); in [8], 99.7%; in [9], 79.1%; in [10], 65.4%.
Consider `CCC1CCc2nc3sc(C(=O)Nc4cccc(C)c4)c(N)c3cc2C1` (stereo not given), for which the growth in test [1] is 78.3%; in [2], 35.8%; in test [3] it was 47.4%; in test [4], 79.8%; in test [5], 83.9%; in test [6] it was 77.6%. Also, the growth in [7] is 70.4%; in [8] it was 73.1%; in test [9], 56.3%; in test [10] it was 55.1%.
